Structures are written as SMILES. A structure can be active in one record and inactive in another. Activity calls are given as the source filed them. Rule for the calls: active = hit-call score of the fitted dose curve at least 0.9, where 1 is the maximum; inactive = score below 0.9.

This assay in a line: ATG_AP_1_CIS: Attagene CIS-FACTORIAL HepG2 Assay for human Activator Protein 1 (AP-1) (AID 2282931). The conditions noted are these: HepG2 Attagene cis-factorial AP-1 reporter mRNA; actives raise or lower the signal. The procedure: ATG_CIS is a cell-based, multiplexed-readout assay that uses HepG2, a human liver cell line, with measurements taken at 24 hours after chemical dosing in a 24-well plate.ATG_AP_1_CIS is one of 52 assay component(s) measured or calculated from the ATG_CIS assay. It is designed to make measurements of mRNA induction, a form of inducible reporter, as detected with fluorescence intensity signals by Reverse transcription polymerase chain reaction (RT-PCR) and Capillary electrophoresis technology.Data from the assay component ATG_AP_1_CIS was analyzed into 1 assay endpoint. This assay endpoint, ATG_AP_1_CIS, was analyzed with bidirectional fitting relative to DMSO as the negative control and baseline of activity. Using a type of inducible reporter, measures of mRNA for gain or loss-of-signal activity can be used to understand the reporter gene at the transcription factor-level as they relate to the gene FOS and JUN. Furthermore, this assay endpoint can be referred to as a primary readout, because this assay has produced multiple assay endpoints where this one serves a reporter gene function. To generalize the intended target to other relatable targets, this assay endpoint is annotated to the dna binding intended target family, where the subfamily is basic leucine zipper.
Human liver HepG2 cells are transiently transfected with multiple reporter transcription units (MRTUs) in 6-well plates using FuGene 6 reagent (Roche; 3 ml FuGene/1 mg DNA). The MRTU constructs are regulated by a cis-regulating element (promoter). […] A major difference between the CIS and TRANS system is that in CIS activities of endogenous TFs are measured, whereas the TRANS assay evaluates changes in activities of exogenous, chimeric NR-Gal4 proteins. […] At the end of 24 hour incubation, total RNA was isolated using TriZol reagent (Invitrogen). The isolated RNA is then reverse-transcribed using oligo(dT) primer and Mo-MLV reverse transcriptase (Invitrogen) with DNAse I (Ambion) treatment for 30 min. The one-tenth of the produced cDNA was amplified by PCR using Taq DNA polymerase (Invitrogen) and two reporter sequence-specific primers. The PCR products were fluorescently labeled by primer extension with 6-arboxyfluorescein (6-FAM) 5'-labeled reporter sequence-specific primer (2 min at 95 C, 20 s at 68 C and 10 min at 72 C) and these products were digested with 5U of HpaI (New England Biolabs) for 2h at 37 C. The fragments were purified using Qiaquick PCR columns (Qiagen), analyzed on an ABI 3130xL genetic analyzer (Applied Biosystems) with peak positions identified by using a set of X-rhodamine (ROX)-labeled MapMarker1000 molecular weight standards (BioVentures). The raw capillary electrophoresis data was processed using Attagraph software (Attagene).
One may read the AC50 as the concentration giving half of the maximal activity seen. In the case of `CC(C)=CC1C(C(=O)OCN2C(=O)C3=C(CCCC3)C2=O)C1(C)C` (stereo not given), the AC50 is 71.2 µM (active).

Consider `C[N+]1(C)CCCCC1`, for which the outcome was inactive. For `CON=C(C(=O)OC)c1ccccc1CON=C(C)c1cccc(C(F)(F)F)c1`, the compound was called inactive. Turning to `C#CC(C)(C)NC(=O)c1cc(Cl)cc(Cl)c1`, the compound was classed as inactive.

As to `CSc1nnc(C(C)(C)C)c(=O)n1N`, the outcome was inactive. Take `CCOP(=S)(OCC)SCCSCC`: the call was inactive. With `C#CCC1=C(C)C(OC(=O)C2C(C=C(C)C)C2(C)C)CC1=O` (stereo not given), the AC50 is 37.1 µM (active).

Consider `FC(F)C(F)(F)OCC(Cn1cncn1)c1ccc(Cl)cc1Cl` (stereo not given), for which the compound was called inactive. Take `CCOP(=O)(NC(C)C)Oc1ccc(SC)c(C)c1` (stereo not given): the compound was called inactive. Regarding `CN(C)[C@@H]1C(=O)C(C(N)=O)=C(O)[C@@]2(O)C(=O)C3=C(O)c4c(O)cccc4[C@@](C)(O)[C@H]3[C@H](O)[C@@H]12`, the outcome was inactive. Take `CC(C)[C@H](C(=O)O[C@H](C#N)c1cccc(Oc2ccccc2)c1)c1ccc(Cl)cc1`: the outcome was inactive. For the compound `O=c1ccc(=O)[nH][nH]1`, the compound was classed as inactive. For the compound `CCOP(=S)(OCC)OC(Cl)C(Cl)(Cl)Cl` (stereo not given), the call was inactive.

As for `CC[C@H](C)[C@H]1O[C@]2(C=C[C@@H]1C)C[C@@H]1C[C@@H](C/C=C(\C)[C@@H](O[C@H]3C[C@H](OC)[C@@H](O[C@H]4C[C@H](OC)[C@@H](NC)[C@H](C)O4)[C@H](C)O3)[C@@H](C)/C=C/C=C3\CO[C@@H]4[C@H](O)C(C)=C[C@@H](C(=O)O1)[C@]34O)O2`, the call was inactive.

Consider `CCCSP(=O)(OCC)SCCC`, for which the call was inactive. With `CCOP(=S)(OCC)Oc1ccc([N+](=O)[O-])cc1`, the AC50 was 82.6 µM (active). Consider `CC(C)N(C(=O)SCC(Cl)=C(Cl)Cl)C(C)C`, for which the call was inactive. `COc1cccc(C(=O)NN(C(=O)c2cc(C)cc(C)c2)C(C)(C)C)c1C`: the compound was classed as inactive. As for `CC1=NNC(=O)N(/N=C/c2cccnc2)C1`, the compound was classed as inactive.

In the case of `CCC(=O)Nc1ccc(Cl)c(Cl)c1`, the result was inactive.

As to `CCCOc1nn(C(=O)NS(=O)(=O)c2ccccc2C(=O)OC)c(=O)n1C`, the compound was classed as inactive.

For the compound `Cc1ccn2nc(S(=O)(=O)Nc3c(F)cccc3F)nc2n1`, the result was inactive. With `CC(C1CC1)C(O)(Cn1cncn1)c1ccc(Cl)cc1` (stereo not given), the compound was called inactive. Still for that read-out and setting: in the case of `CCOC(=O)CC(SP(=O)(OC)OC)C(=O)OCC` (stereo not given) it was “inactive”. Consider `O=[N+]([O-])c1cc(C(F)(F)F)c(Cl)c([N+](=O)[O-])c1Nc1ncc(C(F)(F)F)cc1Cl`, for which the call was inactive and the AC50 was 2.7 µM (active). Take `CCCSP(=O)(OCC)Oc1ccc(Br)cc1Cl` (stereo not given): the call was inactive. With `CCC(=NOC/C=C/Cl)C1=C(O)CC(C2CCOCC2)CC1=O` (stereo not given), the compound was called inactive. In the case of `CCc1cnc(C2=NC(C)(C(C)C)C(=O)N2)c(C(=O)O)c1` (stereo not given), the call was inactive. Turning to `CNC(=O)ON=C(C)SC`, the compound was called inactive. As for `CCNc1nc(Cl)nc(NC(C)(C)C#N)n1`, the result was inactive.

For `CNc1cnn(-c2cccc(C(F)(F)F)c2)c(=O)c1Cl`, the AC50 is 29.5 µM (active).

For `CSC1=N[C@@](C)(c2ccccc2)C(=O)N1Nc1ccccc1`, the AC50 was 3.2 µM (active).

As to `S=C1NCCN1`, the outcome was inactive. With `CNC(=O)Oc1cccc2c1OC(C)(C)O2`, the AC50 was 61 µM (active).

In the case of `Nc1nc(N)nc(NC2CC2)n1`, the call was inactive. On to `CCc1cccc(CC)c1N(COC)C(=O)CCl`, for which the concentration at half-maximal activity (AC50) is 6.1 µM (active). In the case of `CN1COCN(Cc2cnc(Cl)s2)C1=N[N+](=O)[O-]`, the compound was classed as inactive. In the case of `CC(COc1ccc(Oc2ccccc2)cc1)Oc1ccccn1` (stereo not given), the AC50 is 19.1 µM (active). On to `CCCOCC(=Nc1ccc(Cl)cc1C(F)(F)F)n1ccnc1`, for which the result was inactive.
